# Screening results: PubChem BioAssay, National Center for Advancing Translational Sciences (NCATS)
# Vaccinia mCherry: inhibitors of vaccinia virus infection (mCherry reporter signal). Vaccinia virus mCherry reporter infection, fluorescence. Potency, µM (doses to about 36.5 µM), inactives show at the top dose activity change, negative = inhibition, actives largely listed as inhibitors. 0.63% of 310,000 active; calls by dose curve; tested in A549 cells; also: nearly all actives have a fitted effect of over 35% in size
# VACV Venus inh: vaccinia inhibition (Venus reporter). Vaccinia virus Venus reporter expression, fluorescence. Potency, µM (titrated, usually from 36.5 µM), for the others: at the top dose activity change, negative = inhibition, hits mostly inhibitors. 0.46% of 330,000 active. AID 720580; calls by dose curve; tested in A549 cells; also: nearly all actives have a fitted effect of over 30% in size
# Pf growth 48h: inhibits P. falciparum growth in the first generation, 48 h. Potency, µM (series often up to 28.7 µM), without a hit: top-dose activity change, negative = inhibition, actives largely listed as inhibitors. P. falciparum luciferase growth in erythrocytes, 48 h. 5.9% of 310,000 active
#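 Luminescence readout; reporter = integrated firefly luciferase in P. falciparum. RBC culture at 2% hematocrit, 0.1% parasitemia final, 37 C/5% CO2; decreased signal taken as growth inhibition.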
# Pf growth 96h: inhibits malaria parasite growth, 96 h | P. falciparum luciferase reporter growth, 96 h | Potency, µM (doses to about 28.7 µM), inactives show at the top dose activity change, negative = inhibition, usual class: inhibitors | 6.9% of 320,000 active | AID 504834
#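 Parasite growth measured via integrated firefly luciferase reporter in P. falciparum. Infected erythrocytes at 2% hematocrit, 0.05% parasitemia final were treated 96 hours at 37 C under 5% CO2, and luminescence was read.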
# AMA1 RON2 block: AMA1-RON2 (P. falciparum) interaction inhibition; Potency, µM (highest dose often 58.2 µM), for the others: top-dose activity change, negative = inhibition, usual class: inhibitors; AID 720542; AlphaScreen AMA1-biotinylated RON2 peptide binding; 0.2% of 360,000 active;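 also: 0% = vehicle wells and -100% = peptide control; nearly all actives have a fitted effect of over 45% in size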
#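 AMA1 (3D7) with his tag at 25 nM final met compounds first, then biotinylated RON2 peptide at 25 nM; detection used donor plus acceptor beads, 10 µg/mL apiece, read by AlphaScreen after 30 min at room temperature.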
# Active calls of the source: *; i = inactive; ? = inconclusive; nt = not tested or not shown; [ ] = another dose, or the depositor's remark. The list is not random: actives were taken first. Their share in the collection is about 8.7%. Unless noted, calls follow the shape of the dose curve; as a rule, active = well fitted curve in the direction sought with a large enough effect; inconclusive = small, poorly fitted or top-dose-only effect, or another doubt; inactive = no such curve, though single readings can be large; an effect the other way counts as inactive or inconclusive. Unless noted, % is scaled to controls: 0 for no effect and ±100 for the full control effect; potency is read from the fitted curve at half-maximal effect.
SMILES,Vaccinia mCherry,VACV Venus inh,Pf growth 48h,Pf growth 96h,AMA1 RON2 block
O=C(O)CSc1nnc(CNc2cccc(C(F)(F)F)c2)n1Cc1ccco1,nt,nt,18%,6.6µM*,-16%
CCc1cc(C(=O)N2CCN(S(=O)(=O)c3ccc(Cl)cc3)CC2)sc1C,-8%,-22%,9.3µM*,9.3µM*,-2%
O=C(Nc1sc2c(c1-c1nc3ccccc3[nH]1)CCCC2)C1CCCC1,-29%,-22%,12µM*,13µM*,-11%
CCOc1cccc2sc(N(CCN(CC)CC)C(=O)c3ccco3)nc12,-8%,-9%,nt,nt,nt
CCn1c(=O)n(CC)c2cc(N3CCCCC3)c(NC(=O)Nc3cc(C)cc(C)c3)cc21,-17%,-24%,nt,nt,nt
CC(C)(C)n1nnnc1CN(Cc1ccc(F)cc1)Cc1ccco1,nt,nt,?,?,1%
COC(=O)c1ccccc1NC(=O)Cn1c(=O)n(CCCC(=O)NCc2ccccc2OC)c(=O)c2ccccc21,?,-13%,nt,nt,nt
COc1cc(CN(C2CCCCC2)S(=O)(=O)c2ccc(S(=O)(=O)N(C)C3CCCCC3)cc2)cc(OC)c1OC,i,-16%,?,8.3µM*,-11%
Oc1ccccc1/C=N/Nc1ccnc(SCc2ccccc2)n1,?,?,10µM*,1.9µM*,65%
Cc1cc(C)c(S(=O)(=O)Cc2ccccc2)c(=O)[nH]1,-9%,-9%,1%,?,14%
COC(=O)c1ccc(NC(=S)NCCc2ccccc2)cc1,-13%,-9%,-9%,?,-7%
O=C(Nc1ccc(S(=O)(=O)N2CCCC2)cc1)c1ccc(CN2CCc3ccccc3C2)cc1,?,?,?,-10%,-3%
Cc1cccc(N(C(=O)CNC(=O)c2ccco2)C(C(=O)NC2CCCC2)c2cccnc2)c1 (configuration not stated),-13%,-12%,14%,4.1µM*,12%
O=[N+]([O-])c1ccc(Oc2ccc(F)cc2)c2ccncc12,nt,-8%,9.3µM*,nt,-28%
CCOc1ccccc1NC(=O)c1cnccn1,nt,nt,?,12µM*,3%
COC(=O)c1ccc(NC(=O)Nc2ccc(F)cc2)cc1,nt,?,?,?,2%
O=[N+]([O-])c1cccc2[nH]cnc12,-15%,-17%,nt,nt,nt
COC(=O)c1cnn(-c2ccc(C(=O)Nc3cc(OC)c(OC)c(OC)c3)cc2)c1N,6%,5%,nt,nt,nt
Cc1cccc2cc(CN(CC3CCCO3)C(=O)c3ccccc3F)c(N(C)C)nc12 (configuration not stated),-6%,17%,nt,nt,nt
O=C(Nc1cccc(C(=O)NC2CC2)c1)c1ccc(Cl)c(S(=O)(=O)N2CCOCC2)c1,nt,nt,?,13µM*,-5%
COc1ccc(CCNC(=O)CC2Nc3cc(C)c(C)cc3NC2=O)cc1OC (configuration not stated),nt,nt,13µM*,nt,-2%
CCn1c(C)c(C)c2cc(C(=O)Nc3cccc(Cl)c3)ccc21,?,-28%,?,15µM*,-12%
O=C(c1cc(Sc2ccc(Cl)cc2)nc2ccccc12)N1CCN(c2ccccn2)CC1,-6%,2%,12µM*,57%,-23%
Cc1ccc(Nc2sc(C(=O)c3ccccc3)c(N)c2S(=O)(=O)c2ccccc2)cc1Cl,-14%,-9%,nt,nt,nt
COC(=O)C(CCSC)NC(=O)C(NC(=O)C1CCC(C)CC1)C(C)C (configuration not stated),nt,-14%,18%,2.3µM*,0%
SMILES,Vaccinia mCherry,VACV Venus inh,Pf growth 48h,Pf growth 96h,AMA1 RON2 block
CC1(C)Cc2c(C#N)c(N3CCOCC3)nc(-c3ccccc3)c2CO1,nt,-18%,10µM*,?,53%
COC(=O)[C@]1(Cc2ccccc2)N[C@H](CN(C)C(=O)Nc2ccc(C(F)(F)F)cc2)[C@@H]2C(=O)N(Cc3ccccc3)C(=O)[C@@H]21,?,10µM*,nt,nt,0%
O=C(CSc1nc2ccccc2c(=O)n1CCCN1CCOCC1)Nc1ccc(F)c(Cl)c1,nt,nt,nt,nt,-13%
COc1ccc2c(c1)Cc1sc(NC(=O)c3ccccc3C)nc1-2,?,-26%,nt,nt,nt
CCN(CC)CCCNc1ccc2ncn3c4ccc(O)cc4c(=O)c1c23,0.89µM*,?,nt,nt,-27%
Cc1cc(C)c(NC(=O)CN2c3ccccc3S(=O)(=O)c3ccccc32)c(C)c1,-8%,-6%,nt,nt,nt
CC(=NNC(=S)N1CC2CCC(CC2)C1)c1cccc(C)n1,4µM*,?,nt,nt,2%
C=CCSc1nnc(C2CCCN(Cc3ccccc3O)C2)n1C (configuration not stated),i,-18%,nt,nt,nt
CS(=O)(=O)c1nc(S(=O)(=O)c2ccc(Cl)cc2)c(N2CCCCCC2)s1,-21%,-4%,?,13µM*,-1%
C=CCN1C(=O)C(Cc2ccc(OC)cc2)S/C1=N/N=C/c1ccco1 (configuration not stated),nt,nt,9.3µM*,?,-8%
CCOCCCn1c(=N)c(C(=O)NC2CCCC2)cc2c(=O)n3cccc(C)c3nc21,10%,-4%,nt,nt,nt
Cc1cc(OCC(=O)Nc2ccc(N3CCN(C(=O)c4ccco4)CC3)cc2)cc(C)c1Cl,?,?,9.3µM*,?,8%
COc1ccc(C(=O)N/N=C/c2ccccc2OC(=O)c2ccccc2)cc1,2µM*,?,?,2%,77%
COc1ccccc1C1CN(CC(=O)N2CCC(N3CCOCC3)CC2)Cc2ccccc2O1 (configuration not stated),-3%,-3%,nt,nt,nt
CCN1CCN(c2ccc(N3CCN(S(=O)(=O)c4ccc(C)c([N+](=O)[O-])c4)CC3)nn2)CC1,-29%,?,13µM*,0.93µM*,-10%
Oc1ccc(C2CNCCc3c2cc(O)c(O)c3Cl)cc1 (configuration not stated),-3%,-12%,?,2%,23%
N#Cc1ccc(-c2cccs2)nc1SCc1c(F)cccc1Cl,-8%,-25%,nt,nt,nt
CCOC(=O)C1(Cc2ccccc2C)CCCN(Cc2ccc(NC(C)=O)cc2)C1 (configuration not stated),-15%,-18%,5.2µM*,?,-5%
O=C(Nc1nc2c(s1)CN(Cc1ccccc1)CC2)c1cccc(S(=O)(=O)N2CCc3ccccc32)c1,nt,nt,?,8.3µM*,8%
COc1cccc(NC(=O)CN2C(=O)NC3(CCCc4ccccc43)C2=O)c1 (configuration not stated),nt,nt,-21%,4.7µM*,0%
COc1ccc(OC)c(CNC(=O)C2CCN(S(=O)(=O)c3ccc4[nH]c(=O)oc4c3)CC2)c1,5%,-8%,nt,nt,nt
CCC(C)c1ccc(C(C)NC(=S)NCc2ccc(F)cc2)cc1 (configuration not stated),?,-29%,?,?,67%
O=C(CCCCCNC(=O)c1ccccc1)N=Nc1c(O)[nH]c2c(Br)cc(Br)cc12,nt,nt,12µM*,0%,nt
COc1ccc2c(c1)[C@H]1[C@H](CO2)[C@H](c2ccccc2)[C@]2(C)C(=O)Nc3cc(C)ccc3C(=O)N12,-22%,?,nt,nt,-8%
